# Screens from PubChem BioAssay.
# Only some compounds are listed: those with a hit (about 12% of all), similar ones and a draw of the others.
# Shiga inhibitor: inhibitors of Shiga toxin in Vero cells. 290,000 tested, 9.2% active. AID 2315. inhibition, % at 38.7 µM. Vero cells, Shiga toxin protein synthesis inhibition reporter; in the data active = inhibition mostly above about 28%, no sharp cut-off; inactive = mostly below about 43%; also: 0% is about no effect
# CHX counter: counter-screen for Shiga toxin inhibitors: cycloheximide protein synthesis inhibition; cell reporter, cycloheximide protein synthesis inhibition counterscreen; 300,000 tested, 12% active; AID 2314; max response, %; in the data active = max response mostly above about 13%, no sharp cut-off; inactive = mostly below about 14%; also: read at 38.3 µM for the half of the compounds with a filed dose; 0% is about no effect
# Sm TGR inh: inhibitors of Schistosoma mansoni thioredoxin glutathione reductase; purified TGR, DTNB reduction, TNB absorbance 405 nm; Q962Y6; 360,000 tested, 3% active; AID 485364; Potency, µM (doses to about 114 µM), for inactives: at the top dose activity change, negative = inhibition, hits mostly inhibitors; active = well fitted inhibition curve with a large enough effect; inconclusive = small, poorly fitted or top-dose-only effect; inactive = no such curve, though single readings can be large or run the other way; also: potency is read from the fitted curve at half-maximal effect; % is scaled to controls: 0 for no effect and ±100 for the full control effect; nearly all actives have a fitted effect of over 60% in size
#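 Kinetic colorimetric format: TGR-catalysed, NADPH-driven DTNB reduction monitored via TNB absorbance. Enzyme dispensed at 20 nM; compound exposure 15 min at room temperature before reaction start.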
# FMDV inh: blocks foot and mouth disease virus. FMDV antiviral cell-based qHTS. Potency, µM (doses to about 57.9 µM), for inactives: at the highest dose activity change, negative = inhibition, most hits filed as inhibitors. 410,000 tested, 1.2% active; calls by dose curve; tested in HEK293T cells; also: read-out not given here; potency is read from the fitted curve at half-maximal effect; % is scaled to controls: 0 for no effect and ±100 for the full control effect; nearly all actives have a fitted effect of over 45% in size
# An asterisk follows results filed as active; ? = inconclusive; . = not tested or not shown; + = active, no number; [ ] = dose if it differs, or a comment.
SMILES,Shiga inhibitor,CHX counter,Sm TGR inh,FMDV inh
COc1cc(OC)cc(C(=O)NC(=S)NNC(=O)Cc2cccs2)c1,20,2,5%,-9%
Cc1oc2ccc(O)cc2c1C(=O)c1ccc(Cl)cc1,69,17*,-8%,28%
Cc1sc2nc3ccc(N4CCCC4)nn3c(=O)c2c1C,7,8,-32%,-29%
COc1ccc(NC(=O)c2ccco2)cc1NC(=O)c1ccc(Br)o1,12,1,6%,-15%
CCCCN1/C(=C/c2ccc3ccccc3[n+]2CC)Sc2ccccc21,-9,-2,.,20µM*
Cc1cccc(OCC(=O)N(Cc2ccc(C(C)(C)C)cc2)Cc2ccco2)c1,.,.,9%,-25%
COc1cc(-c2nc3ccccn3c2/N=C/c2cccc(OC)c2O)ccc1O,54,23*,-15%,15%
O=Nc1c(O)[nH]c2c(Cl)c(Cl)ccc12,-3,-5,.,.
COc1cccc(OC)c1C(=O)Nc1nc2ccc([N+](=O)[O-])cc2s1,-7,1,16%,-20%
Cc1ccc(C(=O)NCc2ccco2)cc1S(=O)(=O)N1CCCCC1,-9,3,?,.
Cc1ccsc1C(=O)NCCc1nnc2ccccn12,72*,31*,-17%,3%
COc1ccc(C(=O)NC(=S)NCc2ccccc2)cc1,-1,6,5µM*,39%
COC(=O)C1(Cc2cc(-c3ccccc3)no2)CCN(C(=O)OC(C)(C)C)CC1,40*,27*,-29%,5%
Cc1cccn2c(=O)c3cc(C(=O)NCc4ccco4)c(=N)n(CCc4ccccc4)c3nc12,46*,17*,?,-17%
CSc1ccc(CCNc2ncnc3onc(C)c23)cc1,.,.,-6%,-2%
COc1cccc(Nc2ncc3nc(CCc4ccccc4)c(=O)n(C[C@H]4CCCO4)c3n2)c1,.,.,.,-21%
Cc1ccc(CCNC(=O)CCCc2nnc3n(C)c(=O)c4sccc4n23)cc1,.,.,0%,-2%
COc1ccc2c(c1)C1=NN(/C(C)=C\C(C)=O)C(c3ccccc3)C1CC2 (stereo not given),71*,26*,56µM*,39%
CCN(C(=O)CSc1nc2ccccc2nc1Cc1cccc(OC)c1)c1cccc(C)c1,.,.,4%,-24%
CC(=C/c1ccccc1)/C=N/NC(=O)c1ccccn1,23*,33*,3%,?
Cc1cccc(C(=O)Nc2cccc3cccnc23)c1,70*,45*,4%,65%
CCOc1ccccc1C(=O)NCC(c1cccs1)S(=O)(=O)c1ccc(F)c(C)c1 (stereo not given),.,.,-7%,-14%
O=C(NCCSc1ccc(Br)cc1)c1ccccc1,19,6,-7%,5%
Cc1ccsc1/C=N/Nc1ncc(Cl)cc1Cl,119*,32*,2%,-38%
COc1ccc(CNC(=O)c2ccc(CSc3nc4ccncc4n3Cc3ccccc3F)cc2)cc1,.,.,0%,7%
SMILES,Shiga inhibitor,CHX counter,Sm TGR inh,FMDV inh
COc1cc(NC(=O)C/C(C)=N/NC(=O)Cc2ccc(Cl)cc2)c(OC)cc1Cl,-17,-5,-2%,?
Cn1c(CNc2ccc(Cl)cc2)nc2ccccc21,110*,31*,-5%,-3%
COc1ccc(CCNC(=O)C2CCCN(c3nc4c(C)cc(C)cc4s3)C2)cc1OC (stereo not given),.,.,1%,12%
O=C(COC(=O)c1ccc(O)cc1)c1ccc2c(c1)OCCO2,.,.,-1%,0%
O=C(NCc1ccccc1)c1ccc(-c2ccccc2F)o1,41*,52*,3%,.
CCc1ccc(CNC(=O)c2ccc(CS(=O)(=O)Cc3cccc(C)c3)o2)cc1,.,.,8%,?
COc1ccccc1CCNC(=O)C1CCC(=O)N(Cc2ccccc2OC)C1 (stereo not given),23,15*,0%,-8%
O=C(O)c1ccccc1OCc1ccccc1Br,11,3,-12%,24%
O=[N+]([O-])c1ccc(CSc2ncnc3c2ncn3C2OC(CO)C(O)C2O)cc1 (stereo not given),.,.,.,-1%
O=C(Nc1ccc(N2CCCC2)cc1)c1ccc2ccccc2c1,+,49*,6%,5%
CC(=O)OC1CC[C@]2(C)C(=CCC3C4CCC(C(C)CCCC(C)C)[C@]4(C)CCC32)C1 (stereo not given in full),.,.,.,-1%
Cc1ccc(C(=O)NCC(=O)NC2CCCCCC2)cc1,26*,+,-5%,55%
Cc1cccc(NC(=O)c2cc(-c3cc(Cl)ccc3O)n[nH]2)c1,76*,37*,7%,53%
Cc1ccc(OCC(=O)Nc2ccc3nc(SCC(=O)N4CCCC4)sc3c2)cc1C,.,.,0%,?
Cc1cccc(/C=C/c2ccccc2)n1,.,.,.,39%
O=C(C1CCC1)N1CCc2cc(S(=O)(=O)NCc3ccco3)ccc21,49,35*,-1%,37%
CC(C)c1ccc(CNc2ncccn2)cc1,42*,39*,-18%,60%
COc1ccc(-c2cc(C(F)(F)F)nc(SCC(=O)NCc3ccc(OC)c(OC)c3)n2)cc1,.,.,4%,-20%
O=C(NNc1ccc(Cl)cc1)c1cccs1,-6,-2,0%,-19%
COc1ccc(S(=O)(=O)NCCc2sc(-c3cccnc3)nc2C)c(F)c1,.,.,6%,11%
CCc1ccc(OCC(=O)O/N=C(\N)c2cccnc2)cc1,44*,32*,1%,20%
O=C(CCl)N1CCN(S(=O)(=O)c2ccc3ccccc3c2)CC1,-3,-3,5.6µM*,25µM*
COc1cccc(NC(=O)CSc2nc(=O)[nH]c3c2CCCC3)c1,.,.,-3%,-12%
Cc1cccc(-n2ncc3c(N4CCOCC4)ncnc32)c1,-11,15*,-20%,-77%
CCC(CC)NC(=O)Nc1cccc(C)c1C,19,1,18%,-6%
SMILES,Shiga inhibitor,CHX counter,Sm TGR inh,FMDV inh
CCc1c(CN2CCN(c3cccc(C)c3C)CC2)csc1C,.,.,2%,-16%
CCOc1ccc(-c2nc(SCC(=O)NCCOC)c(-c3ccc(OC)c(OC)c3)[nH]2)cc1,.,.,2%,-23%
COc1ccc(-c2nc(C)c(CCNC(=O)c3c(F)cccc3F)s2)cc1,.,.,2%,13%
Cn1ccsc1=NC(=O)c1ccc(OC(F)(F)F)cc1,83*,36*,0%,29%
N#C/C(=C\N1CCN(Cc2ccc3c(c2)OCO3)CC1)c1nc2ccccc2s1,50,12,-9%,-28%
CCOC(=O)C1=NN(c2ccccc2)C(=O)/C1=C\c1ccc(N(C)C)cc1,10,-2,0%,18µM*
Cc1ccc(CSc2nc3ccncc3[nH]2)cc1,-3,15,3%,10µM*
CC(=O)n1nc(-c2ccc(C)cc2)nc1NCc1ccco1,101*,63*,8%,64%
CCCNC(=O)c1nnsc1S(=O)c1ccc(Cl)cc1 (stereo not given),18,36*,0.32µM*,35µM*
COc1ccc(-n2nc(C(=O)N3CCN(c4cccc(C(F)(F)F)c4)CC3)c3c4ccccc4n(C)c3c2=O)cc1Cl,.,.,4%,-16%
CC(C)CC(CSc1ccc(Br)cc1)N1CCN(CCc2ccccc2)CCC1=O (stereo not given),49*,29*,.,.
CS(=O)(=O)n1nc(-c2ccc(Cl)cc2)nc1N,20*,20*,3%,19%
CC(=O)Nc1ccc(C=C(C#N)c2ccc(C)cc2)cc1,.,.,.,76%
CCOC(=O)c1c(NC(=S)Nc2ccc(Cl)cc2)sc2c1CCN(C)C2,2,-1,-25%,7%
CC1(C)Cc2nc3sc4c(N(CCO)CCO)ncnc4c3cc2CO1,29,21*,0%,12%
